# High-throughput results from PubChem BioAssay.
# A selection: hits, their analogues and other compounds. The true share with any hit is near 5.3%.
# FMDV antiviral: blocks foot and mouth disease virus; FMDV antiviral cell-based qHTS; Potency, µM (doses to about 57.9 µM), inactives show at the highest dose activity change, negative = inhibition, usual class: inhibitors; actives 1.2% (n = 410,000); calls by dose curve; tested in HEK293T cells; note: read-out not given here; nearly all actives have a fitted effect of over 45% in size
# Vaccinia mCherry: inhibitors of vaccinia virus infection (mCherry reporter signal); Vaccinia virus mCherry reporter infection, fluorescence; Potency, µM (titrated, usually from 36.5 µM), for the others: top-dose activity change, negative = inhibition, hits mostly inhibitors; actives 0.63% (n = 310,000); AID 720579; calls by dose curve; tested in A549 cells; note: nearly all actives have a fitted effect of over 35% in size
# HCV inh: blocks hepatitis C virus; Huh7.5.1 HCVcc-Cre infection, luciferase reporter, 44 h; Potency, µM (series often up to 41.8 µM), without a hit: at the top dose activity change, negative = inhibition, usual class: inhibitors; actives 3.4% (n = 340,000); active = well fitted inhibition curve with a large enough effect; inconclusive = small, poorly fitted or top-dose-only effect, or another doubt; inactive = no such curve, though single readings can be large or run the other way
#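 After 44 h co-culture of compound, cells and HCVcc-Cre (~0.5 moi), substrate is added for 15 min at room temperature and luciferase measured over 15 sec. Cells were seeded at 1,000/well and pre-cultured 4 h.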
# Vaccinia Venus: vaccinia inhibition (Venus reporter) | Potency, µM (titrated, usually from 36.5 µM), without a hit: at the highest dose activity change, negative = inhibition, usual class: inhibitors | Vaccinia virus Venus reporter expression, fluorescence | AID 720580 | actives 0.46% (n = 330,000); calls by dose curve; tested in A549 cells; note: nearly all actives have a fitted effect of over 30% in size
# MARV entry inh: blocks Marburg virus binding to or entry into cells. Marburg virus pseudotyped entry inhibition, cell reporter. Potency, µM (highest dose often 37.8 µM), for inactives: at the highest dose activity change, negative = inhibition, usual class: inhibitors. actives 1.8% (n = 300,000); calls by dose curve; tested in HEK293 cells
# LASV entry inh: blocks Lassa virus binding to or entry into cells | actives 1.2% (n = 300,000) | Lassa virus pseudotype entry inhibition, cell reporter | AID 540256 | Potency, µM (top dose mostly 37.9 µM), without a hit: at the top dose activity change, negative = inhibition, usual class: inhibitors; calls by dose curve; tested in HEK293 cells; note: nearly all actives have a fitted effect of over 50% in size
# * marks the source's active call; other numbers are inactive results; i = inactive; ? = inconclusive; · = not tested or not shown; ! = a repeat was not active; [ ] = another dose, or the depositor's remark. % is set by controls: 0 for no effect and ±100 for the full control effect; potency is the fitted concentration of half-maximal effect.
SMILES,FMDV antiviral,Vaccinia mCherry,HCV inh,Vaccinia Venus,MARV entry inh,LASV entry inh
Cc1ccc(Cl)cc1N1CCN(C(=O)C2CCN(S(=O)(=O)c3c(C)nn(C)c3C)CC2)CC1,32µM*,-9%,11µM*,-24%,?,?
COc1ccc(CNC(=O)COc2cc3c(c4oc(=O)cc(C)c24)CCC(C)(C)O3)cc1,?,-8%,7.1µM*,-15%,·,·
COc1cc(/C=C/C(=O)c2ccc(NS(=O)(=O)c3ccc(C)cc3)cc2)ccc1OC(F)F,?,?,35µM*,?,?,?
COc1cc2c(cc1C(F)(F)F)N(C(=O)Nc1cc(F)cc(-c3cccnc3)c1)CC2,-4%,-5%,·,-27%,1.3µM*,·
COc1cccc(N=Nc2ccc3ccccc3c2O)c1,-59%,·,-2%,·,·,·
CN(c1ccccc1)S(=O)(=O)c1cccc(C(=O)NCCc2c[nH]c3ccccc23)c1,?,·,10µM*,·,·,·
CCOC(=O)c1c(NC(=O)CN2CCCCC2)sc2c1CCCC2O (centres undefined),-27%,-23%,?,-19%,·,·
COc1ccc(-n2c(-c3ccc(Br)cc3)c[n+]3c2CCC3)cc1,?,i,-7%,-3%,?,?
CCOc1ccc(NS(=O)(=O)c2ccc(C(=O)NCc3cccnc3)cc2)cc1,-22%,-13%,?,-7%,-13%[46.1 µM],-23%
COc1cccc(C(C)(O)c2nc(-c3cccc(C(=O)O)c3)cs2)c1 (centres undefined),18%,-12%,·,3%,·,·
CCOC(=O)c1c(NC(=O)c2cc(=O)c3c(C)cc(C)cc3o2)sc(C)c1C,-17%,3%,·,-1%,9%[46.1 µM],?
COc1ccc(NS(=O)(=O)c2cc(NC(=O)Cc3cccs3)ccc2C)cc1,5%,-4%,30%,2%,?,1.8µM*
N#Cc1cc(C(=O)c2cc(Br)ccc2O)cn(C2CCCCC2)c1=O,?,·,11µM*,·,?,?
CC(C)c1ccc(NC(=O)C2CCC(CNC(=O)[C@@H]3Cc4ccccc4CN3)CC2)cc1 (some centres undefined),-3%,i,14µM*,-24%,?,5%[46.1 µM]
NC(C(=O)O)C(O)c1ccc(O)c(O)c1 (centres undefined),·,·,·,·,1.3µM*,?
O=C(Nc1ccc(S(=O)(=O)N2CCN(Cc3ccccc3)CC2)cc1)c1cnccn1,?,·,6.3µM*,·,?,?
Cc1noc2ncnc(Sc3ccc(Br)cc3)c12,?,i,32µM*,-17%,?,?
Cc1ccc(NC(=O)Nc2nnc(-c3ccccc3)o2)cc1,55%,i,1%,7%,29%[46.1 µM],12%
CC1CCc2c(c3ccccc3n2C(=O)CCl)C1 (centres undefined),20µM*,-28%,?,-26%,-24%[46.1 µM],-8%[46.1 µM]
NCC(O)C1CCCCCCC1 (centres undefined),·,·,·,·,7.1µM*!,3%
COc1c(C)cccc1C(=O)NCc1ccc2c(c1)OCO2,14%,-12%,-1%,-8%,-1%[46.1 µM],-3%[46.1 µM]
CCC1CN(C(=O)N2CCC(C(=O)N3CCN(c4cc(C)ccc4C)CC3)CC2)c2ccccc2O1 (centres undefined),18µM*,?,·,?,·,7%[46.1 µM]
COC(=O)CCCn1c(-c2ccc(C)cc2)c(C)n2c3c(=O)n(C)c(=O)n(C)c3nc12,?,-8%,·,1%,1%[46.1 µM],?
COc1cc(C=NNc2ncnc3c2cnn3C(C)C)ccc1O,·,·,·,·,·,13µM*
CO[C@H]1[C@H](NC(=O)c2cccc(F)c2)c2ccccc2C12CCN(Cc1ccco1)CC2,-6%,-4%,·,-6%,·,·
SMILES,FMDV antiviral,Vaccinia mCherry,HCV inh,Vaccinia Venus,MARV entry inh,LASV entry inh
COc1cccc(-c2ccc(NC(=O)C3CCCN(Cc4cnn(C)c4)C3)cc2)c1 (centres undefined),-7%,·,13µM*,·,·,·
CCOC(=O)C1(CCOc2ccccc2)CCN(Cc2ccc(OC)c(COC)c2)CC1,?,-6%,11µM*,-26%,?,?
COc1ccc(/C=C2\CCc3ccccc3C2=O)cc1OC,15%,7.9µM*,0%,?,-11%,1%
Nc1nc(-c2ccccn2)nc(N)c1Cc1c(F)cccc1Cl,3%,?,5µM*,-23%,?,?
COc1ccc(NC(=O)c2cc3ccccc3cc2OC)cc1,14%,-23%,8.9µM*,?,-24%,?
O=C(c1ccc2c(c1)OCO2)C1CCCN(Cc2ccccc2OC(F)F)C1 (centres undefined),-1%,·,-28%,·,·,·
CCOC(=O)CN1C(=O)NC(c2cccc(C(F)(F)F)c2)C(C(=O)OC)=C1C (centres undefined),·,·,·,·,-11%[14.2 µM],·
Cc1cc(C(F)(F)F)nn1CC(=O)NC[C@H]1CCCO1,·,·,·,·,3%,·
Cc1ccc(/C=N/NC(=O)c2c(-c3ccccc3)noc2C)o1,-13%,-13%,0%,-3%,19%,5%
Cc1cc(Nc2ccc(C)c(C)c2)c2ccccc2n1,-23%,?,?,-6%,3.2µM*,-3%[46.1 µM]
COc1ccc(C[C@H]2CN3C(=NC[C@H]3Cc3ccccc3)N2CCNC(=O)c2ccc(C)c(Br)c2)cc1,?,?,-14%,14µM*,·,·
O=C(CSc1ncnc2sc3c(c12)CCCCC3)NCc1ccco1,5%,-29%,11µM*,-22%,?,?
COc1ccc(C)cc1NC(=O)c1cn(C)c(=O)c2cc(OC)c(OC)cc12,-12%,-3%,·,-4%,2%[46.1 µM],-3%[46.1 µM]
O=C(C[N+]1(CCO)CCOCC1)c1ccc(F)c2ccccc12,·,?,·,-30%,·,·
O=c1cc(C(Cl)(Cl)Cl)oc2c1ccc1ccccc12,14µM*,?,?,-29%,2.1µM*,?
CC(C)C[C@H](CO)N(Cc1ccccc1)S(=O)(=O)N(Cc1ccccc1)[C@@H](CO)CC(C)C,?,14µM*!,?,?,·,·
COc1ccccc1NC(=O)Cn1c(C)cc(=O)c2cccc(OC)c21,7.1µM*,?,?,?,?,-19%
Ic1ccc(N2CCN(Cc3c[nH]c4ncccc34)CC2)cc1,-27%,-15%,?,?,11µM*,?
CC(C)Oc1ccc(CNC(=O)c2ccc(NC(=O)N3CCSc4ncccc43)cc2)cc1,-19%,-10%,·,-12%,·,0%[46.1 µM]
CCN(CC)C(=O)C1=C(C)N(Cc2ccc(C(C)(C)C)cc2)C(=O)C(CC(=O)NCCCCc2ccccc2)C1 (centres undefined),?,-18%,·,-24%,·,·
Cc1ccccc1NC(=O)N1CCCC(c2nc(-c3ccc(C(C)C)cc3)no2)C1 (centres undefined),?,·,13µM*,·,?,?
CCc1ccc(OCCn2c(CCNC(=O)C3CCCCC3)nc3ccccc32)cc1,·,19%,·,-13%,·,·
Cc1cccc(-c2nc(CCNC(=O)c3ccco3)cs2)c1,-25%,-4%,·,-12%,·,-15%[46.1 µM]
O=C(Nc1nc(-c2ccccc2)cs1)c1cccs1,-36%,?,?,?,-25%,?
COc1cccc(CN2C(=O)CCC2(C)C(=O)NCCc2ccc(OC)c(OC)c2)c1 (centres undefined),-8%,i,13%,-19%,17%[46.1 µM],?
COc1ccc(C(C)=O)cc1Cn1c(C)c(C(=O)NCCC#N)sc1=O,-9%,4%,·,-5%,·,·
O=C(Nc1ccc(Cl)c(Cl)c1)c1ccc(Cl)c(Cl)c1,0%,i,-18%,-26%,·,·
